# According to PubChem BioAssay AID1159580 (chemical genetic matrix, 2015):
# The whole screen tested about 5,500 compounds, of which about 2,000 (36%) were called active. Roughly 18% stayed inconclusive and do not appear here. The list shows a part of the results. Unmarked numbers belong to inactive results. Rule as the data show it: active = normalized growth mostly below about 0.91 (no sharp cut-off); inconclusive = no clear call, values can overlap the other calls; inactive = mostly above about 0.92.
# Experiment: chemical genetic growth profiling, strain panel (AID 1159580);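 also: tested at 20 µM; growth read once vehicle control cultures reached saturation at 30 °C; 1 = growth at the plate median or of vehicle wells; lower values mean less growth of the strain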
# Details: growth OD
smiles,measurement,setting,value
O=C(O[C@@H]1Cc2c(O)cc(O)cc2O[C@@H]1c1cc(O)c(O)c(O)c1-c1c([C@H]2Oc3cc(O)cc(O)c3C[C@H]2O)cc(O)c(O)c1O)c1cc(O)c(O)c(O)c1,normalized growth,"S. cerevisiae deletion strains, locus YJL187C, strain SWE1 (second series), stronger effect = lower value",0.0786 (active)
same,normalized growth,"S. cerevisiae deletion strains, locus YJL187C, strain SWE1, stronger effect = lower value",0.981
same,normalized growth,"S. cerevisiae deletion strains, locus YKL009W, strain mrt4, stronger effect = lower value",1.08
same,normalized growth,"S. cerevisiae deletion strains, locus YKL068W, stronger effect = lower value",1.03
same,normalized growth,"S. cerevisiae deletion strains, locus YKL085W, strain MDH1 (second series), stronger effect = lower value",0.994
same,normalized growth,"S. cerevisiae deletion strains, locus YKL085W, strain MDH1, stronger effect = lower value",0.994
same,normalized growth,"S. cerevisiae deletion strains, locus YKL160W, strain elf1, stronger effect = lower value",0.968
same,normalized growth,"S. cerevisiae deletion strains, locus YKL190W, strain CNB1, stronger effect = lower value",0.0679 (active)
same,normalized growth,"S. cerevisiae deletion strains, locus YKR001C, strain vps1, stronger effect = lower value",0.487 (active)
same,normalized growth,"S. cerevisiae deletion strains, locus YKR026C, strain gcn3, stronger effect = lower value",1.03
same,normalized growth,"S. cerevisiae deletion strains, locus YKR091W, strain srl3, stronger effect = lower value",1.02
same,normalized growth,"S. cerevisiae deletion strains, locus YLL001W, strain dnm1, stronger effect = lower value",0.986
same,normalized growth,"S. cerevisiae deletion strains, locus YLL026W, stronger effect = lower value",1.03
same,normalized growth,"S. cerevisiae deletion strains, locus YLL041C, strain sdh2, stronger effect = lower value",1.04
same,normalized growth,"S. cerevisiae deletion strains, locus YLR027C, strain aat2, stronger effect = lower value",1
same,normalized growth,"S. cerevisiae deletion strains, locus YLR039C, strain RIC1, stronger effect = lower value",0.136 (active)
same,normalized growth,"S. cerevisiae deletion strains, locus YLR058C, strain SHM2, stronger effect = lower value",0.0917 (active)
same,normalized growth,"S. cerevisiae deletion strains, locus YLR102C, strain apc9, stronger effect = lower value",0.885 (active)
same,normalized growth,"S. cerevisiae deletion strains, locus YLR221C, strain rsa3, stronger effect = lower value",0.989
same,normalized growth,"S. cerevisiae deletion strains, locus YLR258W, strain gsy2, stronger effect = lower value",1.02
same,normalized growth,"S. cerevisiae deletion strains, locus YLR262C, strain YPT6 (second series), stronger effect = lower value",0.89
same,normalized growth,"S. cerevisiae deletion strains, locus YLR262C, strain YPT6, stronger effect = lower value",0.222 (active)
same,normalized growth,"S. cerevisiae deletion strains, locus YLR268W, strain sec22, stronger effect = lower value",0.225 (active)
same,normalized growth,"S. cerevisiae deletion strains, locus YLR320W, strain mms22, stronger effect = lower value",1.01
same,normalized growth,"S. cerevisiae deletion strains, locus YLR330W, strain CHS5, stronger effect = lower value",0.488 (active)
same,normalized growth,"S. cerevisiae deletion strains, locus YLR342W, strain FKS1, stronger effect = lower value",0.957
same,normalized growth,"S. cerevisiae deletion strains, locus YLR357W, strain rsc2, stronger effect = lower value",0.9
same,normalized growth,"S. cerevisiae deletion strains, locus YLR370C, strain arc18, stronger effect = lower value",1
same,normalized growth,"S. cerevisiae deletion strains, locus YLR371W, strain rom2, stronger effect = lower value",0.667 (active)
same,normalized growth,"S. cerevisiae deletion strains, locus YLR384C, strain iki3, stronger effect = lower value",1.02
same,normalized growth,"S. cerevisiae deletion strains, locus YLR418C, strain cdc73, stronger effect = lower value",0.238 (active)
same,normalized growth,"S. cerevisiae deletion strains, locus YML016C, strain PPZ1, stronger effect = lower value",0.0734 (active)
same,normalized growth,"S. cerevisiae deletion strains, locus YML032C, strain rad52, stronger effect = lower value",0.808 (active)
same,normalized growth,"S. cerevisiae deletion strains, locus YML120C, strain ndi1, stronger effect = lower value",1
same,normalized growth,"S. cerevisiae deletion strains, locus YML124C, strain tub3, stronger effect = lower value",0.733 (active)
same,normalized growth,"S. cerevisiae deletion strains, locus YMR058W, strain fet3, stronger effect = lower value",0.455 (active)
same,normalized growth,"S. cerevisiae deletion strains, locus YMR078C, strain ctf18, stronger effect = lower value",0.927
same,normalized growth,"S. cerevisiae deletion strains, locus YMR125W, strain sto1, stronger effect = lower value",1.04
same,normalized growth,"S. cerevisiae deletion strains, locus YMR129W, stronger effect = lower value",1.02
same,normalized growth,"S. cerevisiae deletion strains, locus YMR205C, strain PFK2, stronger effect = lower value",0.978
same,normalized growth,"S. cerevisiae deletion strains, locus YMR223W, strain ubp8, stronger effect = lower value",0.571 (active)
same,normalized growth,"S. cerevisiae deletion strains, locus YMR231W, strain pep5, stronger effect = lower value",0.942
same,normalized growth,"S. cerevisiae deletion strains, locus YMR263W, strain SAP30, stronger effect = lower value",0.386 (active)
same,normalized growth,"S. cerevisiae deletion strains, locus YMR307W, strain GAS1, stronger effect = lower value",0.343 (active)
same,normalized growth,"S. cerevisiae deletion strains, locus YNL067W, strain RPL9B, stronger effect = lower value",0.138 (active)
same,normalized growth,"S. cerevisiae deletion strains, locus YNL071W, strain lat1, stronger effect = lower value",1.02
same,normalized growth,"S. cerevisiae deletion strains, locus YNL128W, strain TEP1, stronger effect = lower value",0.0913 (active)
same,normalized growth,"S. cerevisiae deletion strains, locus YNL153C, strain GIM3, stronger effect = lower value",0.201 (active)
same,normalized growth,"S. cerevisiae deletion strains, locus YNL209W, strain ssb2, stronger effect = lower value",0.822 (active)
same,normalized growth,"S. cerevisiae deletion strains, locus YNL233W, strain BNI4, stronger effect = lower value",0.299 (active)
same,normalized growth,"S. cerevisiae deletion strains, locus YNL248C, strain rpa49, stronger effect = lower value",1.02
same,normalized growth,"S. cerevisiae deletion strains, locus YNL250W, strain rad50, stronger effect = lower value",0.963
same,normalized growth,"S. cerevisiae deletion strains, locus YNL271C, strain bni1, stronger effect = lower value",0.974
same,normalized growth,"S. cerevisiae deletion strains, locus YNL298W, strain CLA4, stronger effect = lower value",1
same,normalized growth,"S. cerevisiae deletion strains, locus YNL307C, strain MCK1, stronger effect = lower value",0.831 (active)
same,normalized growth,"S. cerevisiae deletion strains, locus YNL322C, strain KRE1 (second series), stronger effect = lower value",1.03
same,normalized growth,"S. cerevisiae deletion strains, locus YNR049C, strain mso1, stronger effect = lower value",1.03
same,normalized growth,"S. cerevisiae deletion strains, locus YNR052C, strain pop2, stronger effect = lower value",0.246 (active)
same,normalized growth,"S. cerevisiae deletion strains, locus YOL006C, strain TOP1, stronger effect = lower value",0.168 (active)
same,normalized growth,"S. cerevisiae deletion strains, locus YOL012C, strain htz1",0.228
same,normalized growth,"S. cerevisiae deletion strains, locus YOL147C, strain pex11, stronger effect = lower value",0.662 (active)
same,normalized growth,"S. cerevisiae deletion strains, locus YOR001W, strain rrp6, stronger effect = lower value",0.981
same,normalized growth,"S. cerevisiae deletion strains, locus YOR061W, strain CKA2, stronger effect = lower value",0.163 (active)
same,normalized growth,"S. cerevisiae deletion strains, locus YOR069W, strain VPS5, stronger effect = lower value",0.128 (active)
same,normalized growth,"S. cerevisiae deletion strains, locus YOR070C, strain gyp1, stronger effect = lower value",0.972
same,normalized growth,"S. cerevisiae deletion strains, locus YOR080W, strain dia2, stronger effect = lower value",1.02
same,normalized growth,"S. cerevisiae deletion strains, locus YOR083W, strain WHI5, stronger effect = lower value",0.937
same,normalized growth,"S. cerevisiae deletion strains, locus YOR106W, strain vam3, stronger effect = lower value",0.817 (active)
same,normalized growth,"S. cerevisiae deletion strains, locus YOR136W, strain idh2, stronger effect = lower value",0.645 (active)
same,normalized growth,"S. cerevisiae deletion strains, locus YOR144C, strain elg1, stronger effect = lower value",0.774 (active)
same,normalized growth,"S. cerevisiae deletion strains, locus YOR184W, strain ser1, stronger effect = lower value",0.346 (active)
same,normalized growth,"S. cerevisiae deletion strains, locus YOR265W, strain rbl2, stronger effect = lower value",0.984
same,normalized growth,"S. cerevisiae deletion strains, locus YOR270C, strain vph1, stronger effect = lower value",0.977
same,normalized growth,"S. cerevisiae deletion strains, locus YOR290C, strain snf2, stronger effect = lower value",0.989
same,normalized growth,"S. cerevisiae deletion strains, locus YOR316C, strain cot1, stronger effect = lower value",0.863 (active)
same,normalized growth,"S. cerevisiae deletion strains, locus YPL051W, strain arl3, stronger effect = lower value",0.822 (active)
same,normalized growth,"S. cerevisiae deletion strains, locus YPL078C, strain atp4, stronger effect = lower value",0.99
same,normalized growth,"S. cerevisiae deletion strains, locus YPL106C, strain sse1, stronger effect = lower value",0.941
same,normalized growth,"S. cerevisiae deletion strains, locus YPL240C, strain hsp82, stronger effect = lower value",1
same,normalized growth,"S. cerevisiae deletion strains, locus YPR119W, strain clb2, stronger effect = lower value",0.981
same,normalized growth,"S. cerevisiae deletion strains, locus YPR141C, strain kar3, stronger effect = lower value",0.988
same,normalized growth,"S. cerevisiae deletion strains, locus YPR163C, strain tif3, stronger effect = lower value",0.756 (active)
same,normalized growth,"S. cerevisiae deletion strains, locus YPR167C, strain met16, stronger effect = lower value",0.785 (active)
same,normalized growth,"S. cerevisiae deletion strains, strain wtn01, stronger effect = lower value",0.335 (active)
same,normalized growth,"S. cerevisiae strains, strain wild type, stronger effect = lower value",0.0644 (active)
